Drawing on PubChem BioAssay, this text covers composite z-score and z-score for five compounds.

The nature of assay [1]: anti-His antibody binders, primary screen, artefact control for SMM control protein annotation, biochemical, small-molecule microarray, 635 nm fluorescence (AID 1128).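 Also: score merges feature fluorescence with signal-to-noise for each printed compound spot.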 To be noted: anti-His Alexa647 antibody binding, higher = more signal.
Assay [2] has as its system Human papillomavirus type 1a E7 protein (residues 1-88). In words: HPV1a E7 small-molecule binders, primary screen, biochemical, small-molecule microarray, residues 1-88, 635 nm (AID 1129). To be noted: small-molecule microarray binding, fluorescence 635 nm; higher = more signal.
Assay [3] addresses Focal adhesion kinase 1 (Homo sapiens) (UniProt Q05397). In words: small-molecule microarray binders of FAK, primary screen, biochemical, 635/667 nm fluorescence, BSA, DTT (AID 1130).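 Also: composite of spot emission at 667 nm and signal to noise over triplicate slides.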 The following applies: PTK2 binding, 635 nm fluorescence, higher = more signal.
The subject of assay [4] is Fibrinogen (Alexa647-labelled). In words: fibrinogen binders on compound microarrays, profiling panel, artefact control for SMM control-protein annotation, biochemical, small-molecule microarray, 635/667 nm fluorescence (AID 1131).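 Also: z-score merges 667 nm fluorescence with per-spot signal-to-noise over triplicate slides.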 The following applies: fibrinogen-A647 binding fluorescence, higher = more signal.
For assay [5], the target named is Follistatin (Homo sapiens) (UniProt P19883). In words: follistatin binders on small-molecule microarrays, primary screen, biochemical, small-molecule microarray, 635/667 nm fluorescence (AID 1132). The following applies: FST binding, 635 nm fluorescence, higher = more signal.
Chain of Follistatin (Homo sapiens) (P19883 whole entry, looked up): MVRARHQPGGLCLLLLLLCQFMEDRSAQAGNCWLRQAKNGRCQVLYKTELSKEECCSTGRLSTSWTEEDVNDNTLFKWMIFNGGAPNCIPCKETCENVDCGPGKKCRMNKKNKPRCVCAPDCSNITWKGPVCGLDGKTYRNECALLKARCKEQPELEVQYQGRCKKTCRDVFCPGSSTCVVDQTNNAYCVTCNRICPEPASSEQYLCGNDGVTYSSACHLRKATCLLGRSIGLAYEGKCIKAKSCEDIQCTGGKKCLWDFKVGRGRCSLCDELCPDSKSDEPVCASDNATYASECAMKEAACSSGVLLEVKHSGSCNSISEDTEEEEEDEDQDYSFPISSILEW
Assay [6] deals with Fibroblast growth factor 2 (Homo sapiens) (UniProt P09038). In words: FGF2 binders on small-molecule microarrays, primary screen, biochemical, small-molecule microarray, 635/667 nm fluorescence (AID 1133). To be noted: small-molecule microarray binding, FGF2, fluorescence 635/667; higher = more signal.
Chain of Fibroblast growth factor 2 (Homo sapiens) (P09038 whole entry, looked up): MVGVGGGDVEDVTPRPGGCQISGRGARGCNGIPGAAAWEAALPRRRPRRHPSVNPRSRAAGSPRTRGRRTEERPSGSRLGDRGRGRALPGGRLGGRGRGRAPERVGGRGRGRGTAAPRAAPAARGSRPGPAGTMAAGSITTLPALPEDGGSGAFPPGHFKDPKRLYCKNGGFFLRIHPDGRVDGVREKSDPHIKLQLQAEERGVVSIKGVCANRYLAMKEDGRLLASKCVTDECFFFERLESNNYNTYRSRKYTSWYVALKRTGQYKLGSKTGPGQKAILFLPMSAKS
The nature of assay [7]: mitochondrial membrane potential change in A549 cells, profiling panel, cell-based, JC-1 fluorescence, basal, 24 h, 100 nL (AID 1138).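 Also: A549 lung adenocarcinoma cells under basal conditions with no added stimulus; test concentration not given here.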 To be noted: higher = more signal.
For the next assay, the system named is Lefty1. The assay is described as follows: Lefty1 binders on small-molecule microarrays, primary screen, biochemical, small-molecule microarray, 635/667 nm fluorescence (AID 1139). The following applies: small-molecule microarray binding, fluorescence 635/667; higher = more signal.
Assay [8] has as its system wheat germ agglutinin (Triticum aestivum), Alexa647-labelled. The assay is described as follows: wheat germ agglutinin binders on compound microarrays, profiling panel, artefact control for SMM control-protein annotation, biochemical, small-molecule microarray, 635/667 nm fluorescence (AID 1140).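 Also: score merges 667 nm feature emission with signal to noise over triplicate slides.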 The following applies: WGA-A647 binding, 635 nm fluorescence, higher = more signal.

Assay [9] deals with Luciferin 4-monooxygenase (Photinus pyralis) (UniProt P08659). In words: firefly luciferase enzyme inhibitors, primary screen, biochemical, luminescence, purified enzyme, 2006 set (AID 1141).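 Also: cell-free assay with purified firefly luciferase at 100 ng per well in PBS; test concentration not given here.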 The following applies: SteadyGlo luminescence, 30 min, higher = more signal, called active from +8 up or from −8 down.
Chain of Luciferin 4-monooxygenase (Photinus pyralis) (P08659 whole entry, looked up): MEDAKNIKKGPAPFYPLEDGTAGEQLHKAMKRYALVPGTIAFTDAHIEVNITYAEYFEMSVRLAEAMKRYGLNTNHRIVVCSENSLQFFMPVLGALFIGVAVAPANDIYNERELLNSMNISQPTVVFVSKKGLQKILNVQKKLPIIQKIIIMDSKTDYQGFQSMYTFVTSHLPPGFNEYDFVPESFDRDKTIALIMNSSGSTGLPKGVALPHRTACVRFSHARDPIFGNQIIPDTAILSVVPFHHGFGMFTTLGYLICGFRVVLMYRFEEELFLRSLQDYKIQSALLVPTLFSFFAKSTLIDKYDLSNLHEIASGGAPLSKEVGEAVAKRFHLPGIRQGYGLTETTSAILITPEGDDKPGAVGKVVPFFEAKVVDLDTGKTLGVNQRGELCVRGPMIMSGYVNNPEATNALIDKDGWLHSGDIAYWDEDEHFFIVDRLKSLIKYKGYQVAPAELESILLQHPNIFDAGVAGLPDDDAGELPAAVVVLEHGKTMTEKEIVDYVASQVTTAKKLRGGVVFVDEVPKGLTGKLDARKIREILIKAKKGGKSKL
For assay [10], the system named is Wnt5a (protein binding on small-molecule microarray). In words: Wnt5a binders on small-molecule microarray, primary screen, biophysical, 635/667 nm fluorescence (AID 1142).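 Also: fluorescence read at 667 nm with signal to noise per printed feature.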 The following applies: 635 nm fluorescence, higher = more signal.
A short description of assay [11]: cell viability in Huh7 cells, primary screen, cytotoxicity control for HCV replication inhibitor project, CellTiter-Glo luminescence, basal, 48 h (AID 1143).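 Also: Huh7 hepatoma cells carrying a hepatitis C replication reporter with no stimulus; test concentration not given here.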 The following applies: Huh7 HCV replicon, higher = more signal, called active from +8 up or from −8 down. On the technique in general: ATP-based viability assays read luminescence as a measure of living cells.

Assay [12] is described as follows: P. aeruginosa biofilm formation inhibitors, primary screen, PAO1 strain, BacTiter-Glo luminescence, LB-PBS (AID 1144). To be noted: 12 h, higher = more signal.
A short description of assay [13]: CREB reporter modulators without forskolin, primary screen, cell-based, PC12, CRE-LacZ reporter, unstimulated (AID 1145). To be noted: no forskolin, luminescence, 4.5 h, higher = more signal, called active from +8 up or from −8 down.
Assay [14] is described as follows: CREB reporter modulators under forskolin, primary screen, cell-based, PC12, CRE-LacZ reporter, forskolin-stimulated (AID 1146).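 Also: PC12 cells with 6xCRE LacZ reporter stimulated by forskolin 10 µM; beta-galactosidase reporter signal reflecting CREB driven transcription.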 The following applies: luminescence, 4.5 h, higher = more signal, called active from +8 up or from −8 down.
For assay [15], the target named is Streptavidin (Streptomyces avidinii) (UniProt P22629). In words: streptavidin binders on small-molecule microarray, primary screen, artefact control for SMM compound annotation, biophysical, 635/667 nm fluorescence (AID 1147).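 Also: signal reflects streptavidin binding to arrayed compounds as a control protein.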 The following applies: streptavidin binding, higher = more signal.
Chain of Streptavidin (Streptomyces avidinii) (P22629 whole entry, looked up): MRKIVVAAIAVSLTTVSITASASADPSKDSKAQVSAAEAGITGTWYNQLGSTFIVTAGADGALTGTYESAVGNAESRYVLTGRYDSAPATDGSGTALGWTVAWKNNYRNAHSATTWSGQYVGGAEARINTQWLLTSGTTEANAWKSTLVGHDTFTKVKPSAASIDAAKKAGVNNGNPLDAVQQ
Assay [16] can be described thus: small-molecule binders of probe aInhba, primary screen, biochemical, small-molecule microarray, 635/667 nm fluorescence (AID 1148).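 Also: score merges 667nm spot fluorescence with signal-to-noise for antibody binding to printed compounds.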 To be noted: higher = more signal.
In assay [17] the target is Torsin-1A (Homo sapiens) (UniProt O14656). The assay is described as follows: torsin A binders from cell lysate, primary screen, small-molecule microarray, wild-type, 635/667 nm (AID 1149). To be noted: COS7 hTOR1A-WT lysate, 635 nm fluorescence, higher = more signal.
Chain of Torsin-1A (Homo sapiens) (O14656 whole entry, looked up): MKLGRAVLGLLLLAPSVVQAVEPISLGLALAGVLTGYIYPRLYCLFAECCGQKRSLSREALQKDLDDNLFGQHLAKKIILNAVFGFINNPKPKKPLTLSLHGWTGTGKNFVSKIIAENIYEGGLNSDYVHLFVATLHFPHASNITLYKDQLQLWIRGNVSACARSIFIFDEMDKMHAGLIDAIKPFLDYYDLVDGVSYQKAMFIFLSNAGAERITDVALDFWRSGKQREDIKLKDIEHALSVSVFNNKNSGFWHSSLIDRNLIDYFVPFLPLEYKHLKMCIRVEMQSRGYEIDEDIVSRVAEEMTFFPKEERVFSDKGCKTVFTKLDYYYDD
Assay [18] has the same target. In words: small-molecule binders of mutant TOR1A in lysate, primary screen, cell lysate, small-molecule microarray, COS7 lysate, 635/667 nm fluorescence (AID 1150).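 Also: score pools 667 nm emission and signal to noise measuring lysate protein binding.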 To be noted: COS7 hTOR1A mutant lysate, 635 nm fluorescence, higher = more signal.
Assay [19] deals with Sonic hedgehog protein (Shh). The assay is described as follows: small-molecule binders of Shh protein, primary screen, biochemical, small-molecule microarray, 635/667 nm fluorescence (AID 1151).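 Also: Shh protein binding to compounds spotted on small-molecule microarray slides; score combines spot fluorescence intensity with signal-to-noise across triplicate slides.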 The following applies: small-molecule microarray binding, 635 nm fluorescence; higher = more signal.

The source made the active and inactive calls. Unless noted, no rule for the calls is given here.

Chain of Focal adhesion kinase 1 (Homo sapiens) (Q05397 whole entry, looked up): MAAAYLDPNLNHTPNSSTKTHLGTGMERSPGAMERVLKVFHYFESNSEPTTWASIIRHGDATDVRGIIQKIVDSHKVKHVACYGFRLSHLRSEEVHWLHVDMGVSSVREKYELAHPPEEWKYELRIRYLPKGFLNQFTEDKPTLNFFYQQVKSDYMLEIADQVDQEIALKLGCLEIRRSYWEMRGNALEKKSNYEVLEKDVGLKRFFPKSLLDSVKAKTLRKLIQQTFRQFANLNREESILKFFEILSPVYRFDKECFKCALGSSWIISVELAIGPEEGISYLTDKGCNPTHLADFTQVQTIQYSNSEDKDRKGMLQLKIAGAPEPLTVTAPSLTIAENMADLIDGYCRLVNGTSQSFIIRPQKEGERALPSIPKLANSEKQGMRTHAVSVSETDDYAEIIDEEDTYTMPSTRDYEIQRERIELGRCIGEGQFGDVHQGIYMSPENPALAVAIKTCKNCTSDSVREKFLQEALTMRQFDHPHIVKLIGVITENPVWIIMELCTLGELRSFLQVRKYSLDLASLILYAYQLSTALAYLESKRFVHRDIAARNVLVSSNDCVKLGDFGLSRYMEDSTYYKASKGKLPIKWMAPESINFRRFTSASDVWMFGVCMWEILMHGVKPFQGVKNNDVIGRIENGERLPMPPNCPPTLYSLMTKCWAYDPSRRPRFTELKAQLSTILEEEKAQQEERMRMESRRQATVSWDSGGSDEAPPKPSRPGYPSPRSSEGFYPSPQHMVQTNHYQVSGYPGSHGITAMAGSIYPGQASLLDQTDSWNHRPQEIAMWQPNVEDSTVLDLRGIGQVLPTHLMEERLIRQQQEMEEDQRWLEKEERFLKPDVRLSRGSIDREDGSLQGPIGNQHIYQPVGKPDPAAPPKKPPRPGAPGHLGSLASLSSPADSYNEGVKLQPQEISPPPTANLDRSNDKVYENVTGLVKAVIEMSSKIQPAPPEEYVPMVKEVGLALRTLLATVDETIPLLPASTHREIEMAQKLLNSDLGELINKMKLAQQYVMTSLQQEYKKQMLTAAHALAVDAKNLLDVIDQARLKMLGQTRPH

Turning to `COc1ccc([Si](C)(C)[C@H]2[C@H](CCO)O[C@@]3(C(=O)N(Cc4ccccc4)c4ccc(N5C(=O)COc6ccccc65)cc43)[C@@H]2C)cc1`, the composite z-score in assay [1] was -0.12; in [2], -0.127; in assay [3], -0.0125; in [4] it was 0.26; in assay [5], -0.242; in assay [6], -0.116. For the same compound, the composite z-score in the assay on Lefty1 is -0.0702; in assay [8] it was 1.1; in [10] it was 0.19; in assay [15], 0.0375; in [16], 0.189; with Torsin-1A (Homo sapiens) [17], -0.503. Besides, the results for the composite z-score (with Torsin-1A (Homo sapiens) [18]; in [19]) were 0.105 and 1.92, respectively. The z-score was 0.771 in assay [7]; -0.369 (inactive) in assay [9]; -6.69 (inactive) in [11]; -0.539 (inactive) in assay [12]; -0.258 (inactive) in assay [13]; -0.81 (inactive) in assay [14].

In the case of `O=C1C2C=CC(C(O)C3CC=CCC3)N(n3cnnc3)C2C(=O)N1Cc1ccccc1` (stereo not given), the composite z-score was 0.794 in assay [1]; -0.288 in assay [2]; 0.559 in assay [3]; 0.909 in [4]; -0.439 in assay [5]; -1.14 in assay [6]. For the same compound, the composite z-score with Lefty1 was -1.07; in assay [8] it was 0.451; in assay [10] it was -0.149; in assay [15] it was 0.0704; in [16], -0.128; with Torsin-1A (Homo sapiens) [17], 0.187. For the same compound, the results for the composite z-score (in the assay with Torsin-1A (Homo sapiens) [18]; in assay [19]) were -0.0519 and -0.183, respectively. In addition, the z-score was -0.704 in assay [7]; 0.934 (inactive) in assay [9]; 0.227 (inactive) in [11]; 0.356 (inactive) in [12]; 0.332 (inactive) in assay [13]; 0.705 (inactive) in [14].

As for `COc1ccc([Si](C)(C)[C@H]2[C@H](CC(=O)N(CCO)Cc3ccccc3)O[C@@]3(C(=O)N(Cc4cccc(N5C(=O)c6cccc7cccc5c67)c4)c4ccccc43)[C@@H]2C)cc1`, the composite z-score in assay [1] is 1.07; in assay [2], 1.09; in assay [3] it was 0.324; in assay [4], 0.281; in assay [5], 0.76; in assay [6], 1.27. The composite z-score in the assay with Lefty1 was 0.834; in assay [8], 0.862; in assay [10], 0.353; in assay [15], 0.544; in assay [16], -0.101; with Torsin-1A (Homo sapiens) [17] it was 0.871. In addition, the composite z-score with Torsin-1A (Homo sapiens) [18] came to 0.27; in assay [19] it was 1.61. The z-score is -0.203 in [7]; -1.19 (inactive) in [9]; -4.87 (inactive) in assay [11]; -0.188 (inactive) in assay [12]; 1.09 (inactive) in [13]; -1.14 (inactive) in assay [14].

With `Cc1ccc(N2C(=O)c3ccccc3[C@@H](C(=O)NCC(C)C)[C@@H]2c2ccc(CO)cc2)nc1`, the composite z-score was 0.0133 in assay [1]; -0.871 in assay [2]; -0.451 in [3]; -0.877 in assay [4]; -0.186 in assay [5]; -0.246 in assay [6]. The composite z-score in the assay with Lefty1 was -0.609; in assay [8] it was -0.674; in [10], -0.0957; in assay [15], -1.45; in assay [16], -0.231; in the assay with Torsin-1A (Homo sapiens) [17], -1.67. Besides, the composite z-score with Torsin-1A (Homo sapiens) [18] is -1.47; in assay [19] it was -0.0902. Also, the z-score in assay [7] is 0.738; in assay [9], -0.663 (inactive); in assay [11], -0.308 (inactive); in assay [12] it was 0.504 (inactive); in [13] it was -0.295 (inactive); in assay [14], 0.892 (inactive).

With `C[C@H]1C2[C@H](Cc3ccccc3)NC(=O)[C@]23C(=O)N[C@H](Cc2ccccc2)C(=O)N[C@H](Cc2ccccc2)C(=O)NC/C=C/CCC/C=C/C3[C@@H]2O[C@]12C` (stereo not given in full), the composite z-score is 0.896 in assay [1]; 1.18 in assay [2]; 0.0256 in [3]; 0.304 in [4]; 1.08 in assay [5]; 0.519 in [6]. Besides, the composite z-score with Lefty1 was 1.56; in [8], 0.756; in [10] it was 0.127; in [15] it was -0.224; in [16], -0.149; with Torsin-1A (Homo sapiens) [17] it was 0.299. Also, the composite z-score with Torsin-1A (Homo sapiens) [18] stood at 0.225; in [19], 0.843. In addition, the z-score in assay [7] is -0.256; in [9], -3.27 (inactive); in [11], -2 (inactive); in assay [12] it was 0.612 (inactive); in assay [13], 1.3 (inactive); in assay [14] it was -0.696 (inactive).
